According to PubChem BioAssay (NCI):
This is part of a sample that, as a whole, favours compounds with a hit. Of some 79,000 tested, about 15% had one in any assay. A number with no mark means an inactive call. Rule as the data show it: active = growth inhibition above about 70%; inactive = the rest.

Experiment: NCI Yeast Anticancer Drug Screen. Data for the sgs1 mgt1 strain (AID 161);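 also: 0% = growth of cultures given vehicle only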
Settings: S. cerevisiae sgs1 mgt1 strain, at 50.0 µM, active compounds read high
In short: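 Growth of a repair-deficient yeast mutant was monitored after compound treatment and expressed as inhibition relative to vehicle-treated cultures.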
Work on `CSC(=Nc1nnc(-c2ccc([N+](=O)[O-])cc2)s1)SC` yielded a growth inhibition of -23.6%.
`BrCCCOc1ccccc1Br` gave a growth inhibition of 1.6%.
In the case of `Clc1cccc(NNc2cccc(Cl)c2)c1`, the growth inhibition is reported as -13.8%.
`CCCCCCCCCCCCCCCC(=O)OCC(=O)O` showed a growth inhibition of 23.2%.
Compound `O=C1CSC(=O)N1` has a growth inhibition of -0.2%.
With `CC(C)OC(=O)Nc1ccc(F)c(F)c1` the growth inhibition was 2.6%.
With `CC(C)CN1CC(C)C(=O)NC1=O` (stereo not given) the growth inhibition was -2.45%.
Compound `COc1ccc2cc(C(=O)CCC(=O)O)ccc2c1` has a growth inhibition of -16.4%.
`CC(C)C1NC(C(=O)O)C(C)(C)S1` (stereo not given) gave a growth inhibition of -1.6%.
For `CCCc1c(Cl)nc(Cl)nc1Cl`, the growth inhibition was 11.8%.
Compound `O=C1C(N=Nc2ccccc2)Sc2nc3ccccc3n21` (stereo not given) has a growth inhibition of 2.85%.
Compound `CCOC(=O)CC(=O)CC` has a growth inhibition of -18.8%.
Compound `CCOC(=O)c1c2ccc(/C=C/c3ccccn3)ccc-2c(C(=O)OCC)c1N` has a growth inhibition of -1%.
For `CC(=O)NCC1(c2ccccc2)CCN(Cc2ccccc2)CC1`, the growth inhibition was -11.7%.
For `O=C(Nc1ccccc1Cl)c1ccccc1O`, the growth inhibition was -3.2%.
`BrCCCCCCCCCBr` gave a growth inhibition of 1.05%.
In the case of `COc1ccc(Nc2nc(NNC(=O)Cc3ccccc3)nc(NNC(=O)c3ccncc3)n2)cc1`, the growth inhibition is reported as 30.1%.
`CCN(CC)Cc1cc(C)c(O)c(N=Nc2cc(OC)c(N=Nc3ccc([N+](=O)[O-])cc3)cc2OC)c1C` gave a growth inhibition of 34.1%.
With `CCNC(=S)NC1CCCCC1` the growth inhibition was 3.65%.
Work on `CC(=O)CC(=O)NCc1ccc2c(c1)OCO2` yielded a growth inhibition of -16.3%.
